The values below come from PubChem BioAssay (NCATS).

Measured potencies and affinities stand elsewhere. The source made the active and inactive calls. No rule for the calls is given here.
Also: 0% is about no effect.

The conditions of the test: Ebola virus entry assay, green fluorescence channel.
Turning to `CCCCCCCCCCCC(=O)[O][Sn]([CH2]CCC)([CH2]CCC)[O]C(=O)CCCCCCCCCCC`, the efficacy is -17.6% (inactive). In the case of `CC(=O)OCC1=C(C(=O)O)N2C(=O)[C@@H](NC(=O)Cc3cccs3)[C@H]2SC1`, the efficacy was -9.53% (inactive). The value for `FC(F)(F)c1ccccc1-n1ccnc1` was 12.1% (inactive).

In the case of `CNCCCCOc1ccccc1Cc1ccccc1`, the efficacy is 68.3% (inactive). The value for `NS(=O)(=O)c1cc(-c2nn[nH]n2)c(NCc2cccs2)cc1Cl` was -20.9% (inactive); that for `CCCC(=O)OCOC(=O)C1=C(C)NC(C)=C(C(=O)OC)C1c1cccc(Cl)c1Cl` (configuration not stated) was 17.3% (inactive). To `Cc1cc(NS(=O)(=O)c2ccc(N)cc2)no1` belongs 21.6% (inactive); to `O=C(O)c1c(O)c(-c2ccccc2)nc2ccccc12`, 18% (inactive). To `COc1cc(C(=O)NC2CCCNC2)cc(OC)c1OC` (configuration not stated) belongs -16% (inactive).

In the case of `O=C(O)c1ccccc1C(=O)Nc1ccc(S(=O)(=O)Nc2nccs2)cc1`, the efficacy was -12.6% (inactive). To `COc1ccc2nc(SCc3ncc(C)c(OC)c3C)[nH]c2c1` belongs -11.5% (inactive); to `CC(C(=O)O)c1ccc(/C=C2\CCCCC2=O)cc1` (configuration not stated), 13.8% (inactive); to `O=C(Oc1ccccc1)c1ccccc1O`, -17.4% (inactive). To `CC(C)Cn1cnc2c(N)nc3ccccc3c21` belongs -30.7% (inactive).

Turning to `COc1ccc(S(=O)(=O)Nc2nnc(CC(C)C)s2)cc1`, the efficacy is -19% (inactive). The value for `CC[N+]1(CC)CCC(OC(=O)C(O)(c2ccccc2)c2ccccc2)C1` (configuration not stated) was -22.9% (inactive); that for `C[n+]1c2cc(N)ccc2cc2ccc(N)cc21` (tested in a mixture with another compound) was 129% (inactive).
